# Results taken from ChEMBL document CHEMBL3988442, “University of Dundee, Small-Polar-MMV Screening Library” (2021).
# The whole screen tested about 66,000 compounds, of which about 960 (1.5%) showed an effect of 50% or more. Many of the other results were omitted from the sample, so strong results are more common in it than they were.
# System: Trypanosoma brucei
# Test: Trypanosoma brucei 72 hour study
# Format: functional, organism-based
# Parameters: scale not given: in the data most compounds retested in dose-response had high values
compound,measurement,setting,value
COCc1nc(N(C)C)ncc1C(=O)NC(C)c1ccccc1 (centres undefined),Percent Effect,"30.3 µM, […]",-21.32%
Cc1cccc(C2(O)CCN(Cc3ccccc3N3CCCC3)CC2)c1,Percent Effect,"30.3 µM, […]",93.6%
CN(CC(=O)NCC(F)(F)F)C(=O)c1ccc(C(=O)OC(C)(C)C)cc1,Percent Effect,"30 µM, 30.03 µM",14.69%
Cc1oncc1C(=O)N1CC[C@H]2[C@H](C[C@@H](CN(C)C)N2CC2CC2)C1.O=C(O)C(F)(F)F.O=C(O)C(F)(F)F,Percent Effect,"30.3 µM, […]",-0.8006%
CO[C@H]1CN(C(C)C)C[C@@H]1NC(=O)Nc1ccc2oc(C)cc2c1,Percent Effect,"30 µM, 30.03 µM",-77.41%
O=C(O)C(F)(F)F.O=C(c1ncccn1)N1C[C@H]2CCC[C@@]2(COCc2ccncc2)C1,Percent Effect,"30 µM, 30.03 µM",14.62%
Cc1ccnc(NC(=O)C2CCN(CCCc3cn[nH]c3)CC2)c1,Percent Effect,"30 µM, 30.03 µM",-19.03%
O=C1CC(N(C(=O)Cc2csc(-c3ccccc3)n2)C2CC2)C(=O)N1 (centres undefined),Percent Effect,"30 µM, 30.03 µM",106%
CN(C)C(=O)N1CCC2(CC1)CCN(Cc1ccccn1)C2=O.O=C(O)C(F)(F)F,Percent Effect,"30 µM, 30.03 µM",7.411%
COC(=O)C(CCSC)NC(=O)Cc1c(C)nn(-c2ccccc2)c1C (centres undefined),Percent Effect,"30.3 µM, […]",100.4%
Cc1nc(C2(O)CCCNCC2)sc1CCOc1ccc(Cl)cc1.Cl (centres undefined),Percent Effect,"30.3 µM, […]",101.5%
CCc1ccc(CN2CCCCC2c2n[nH]cc2-c2cc(C)no2)cc1.Cl (centres undefined),Percent Effect,"30.3 µM, […]",53.31%
Cc1ccc(NC2CCN(C(=O)c3ccsc3)CC2)nn1,Percent Effect,"30 µM, 30.03 µM",-24.89%
CSCC[C@@H](CO)Nc1ccc(-c2nc(-c3ccccc3F)no2)cn1,Percent Effect,"30.3 µM, […]",-25.91%
CN(C)[C@@H]1CN(Cc2ccccc2O)C[C@H]1c1cn(C)c2ccccc12.Cl,Percent Effect,"30.3 µM, […]",100%
Cc1n[nH]c(C)c1CCC(=O)N1CCC(O)(CN2CCOCC2)C1 (centres undefined),Percent Effect,"30.3 µM, […]",-4.476%
CC(C)CNC(=O)[C@H]1CCS(=O)(=O)[C@@H]2CN(Cc3ccc(F)cc3)C[C@H]12.O=C(O)C(F)(F)F,Percent Effect,"30.3 µM, […]",-43.77%
Cl.O=C1CC2(CCCNC2)C(=O)N1Cc1ccc(Cl)cc1 (centres undefined),Percent Effect,"30.3 µM, […]",7.931%
COc1ccc(C)cc1NC(=O)Nc1cnc(N2CCOCC2)nc1,Percent Effect,"30 µM, 30.03 µM",-0.7377%
COCCNC(=O)c1nc(-c2ccc3cc[nH]c3c2)no1,Percent Effect,"30 µM, 30.03 µM",-23.6%
CC(C)c1ncc(-c2cc(C3CCC3)nc(N)c2C#N)cn1,Percent Effect,"30 µM, 30.03 µM",17.32%
C[C@@H]1CN(Cc2cccnc2)C[C@]12CCN(CCN1CCCC1)C2=O.O=C(O)C(F)(F)F.O=C(O)C(F)(F)F.O=C(O)C(F)(F)F,Percent Effect,"30.3 µM, […]",-30.87%
Cn1ccc2c(C(=O)N3CCN(C(=O)C4CCCC4)CC3)cccc21,Percent Effect,"30.3 µM, […]",-0.9219%
CN(C)CC1COCCN1C(=O)C1(c2cccs2)CCCC1.O=CO (centres undefined),Percent Effect,"30.3 µM, […]",99.83%
CCN1C[C@@H]2[C@@H](OC)CCN(S(=O)(=O)c3ccccc3F)[C@@H]2C1.O=C(O)C(F)(F)F,Percent Effect,"30 µM, 30.03 µM",30.94%
CCNc1nc(-c2cccnc2)c(-c2ccnc(NS(C)(=O)=O)n2)s1,Percent Effect,"30.3 µM, […]",1.048%
O=C(O)C(F)(F)F.O=C(O)C(F)(F)F.O=C(c1cccnc1)N1CCn2nnc(COc3ccccn3)c2C1,Percent Effect,"30 µM, 30.03 µM",20.03%
CN1CCCC1c1cc2cccnc2n1Cc1ccc(F)cc1.Cl (centres undefined),Percent Effect,"30.3 µM, […]",-6.063%
CS(=O)(=O)NCCCNC(=O)c1cnc(-c2ccsc2)s1,Percent Effect,"30 µM, 30.03 µM",-7.977%
CC1=Nc2c(c(=O)[nH]n2C2CCCC2)C(c2ccc(O)cc2)S1 (centres undefined),Percent Effect,"30 µM, 30.03 µM",-3.6%
CN(C)c1ncc(C2Nc3ccccc3C3=NCCCN32)cn1.Cl (centres undefined),Percent Effect,"30.3 µM, […]",-6.507%
CC(C)CCNc1nc(C(=O)NC2CC2)cs1,Percent Effect,"30 µM, 30.03 µM",-29.09%
Cc1cc(-c2cnc(NCc3ccncc3)nc2C(C)C)on1,Percent Effect,"30.3 µM, […]",23.52%
CNS(=O)(=O)Cc1ccc(CNC(=O)c2ccccn2)cc1,Percent Effect,"30.3 µM, […]",-17.29%
same,Percent Effect,"10 mM, 10 mM as filed; unlikely as a test dose",-30.84%
Cc1nn(CCO)c(C)c1-c1cc(C(C)(C)C)nc(N)c1C#N,Percent Effect,"30.3 µM, […]",0.04143%
COc1ccc2c(c1)nc1n2[C@@H](CNC(=O)c2cccnc2)COC1,Percent Effect,"30.3 µM, […]",-10.65%
CCn1cc(-c2cc(-c3cc(CC(=O)O)cs3)nc(N)c2C#N)c(C)n1,Percent Effect,"30 µM, 30.03 µM",-31.42%
CC(C)N1CCC(c2n[nH]cc2-c2ccnc(N)c2)C1 (centres undefined),Percent Effect,"30.3 µM, […]",2.3%
COc1ccc(C[C@H]2CN(Cc3ccoc3)CC[C@@H]2OC)cc1.O=C(O)C(F)(F)F,Percent Effect,"30.3 µM, […]",-8.959%
Cc1ccc2nc(-c3nc4c([nH]3)CCCNC4=O)cn2c1,Percent Effect,"30 µM, 30.03 µM",99.29%
NC(=O)C1CN(C(=O)Nc2cc(Cl)cc(Cl)c2)CCO1 (centres undefined),Percent Effect,"30 µM, 30.03 µM",103.3%
CCN1C(=O)CC[C@]12CC[C@@H](NC(=O)c1ccncc1F)CC2.O=C(O)C(F)(F)F,Percent Effect,"30.3 µM, […]",5.821%
O=C(NCc1ccc2c(c1)OCO2)c1ccc(N2CCCCCC2)nc1,Percent Effect,"30 µM, 30.03 µM",-3.476%
Cc1nc(NC(=O)C2CCCN(C(=O)C3CC3)C2)sc1C (centres undefined),Percent Effect,"30 µM, 30.03 µM",-11.09%
O=C(NCC1CCOC1)N1CCN(Cc2ccc3c(c2)CCO3)CC1 (centres undefined),Percent Effect,"30 µM, 30.03 µM",54.6%
CCN(C)c1ncnc2c1CCN(C(=O)Cc1ccccn1)CC2.O=C(O)C(F)(F)F,Percent Effect,"30 µM, 30.03 µM",-43.42%
O=C(CN1CC(c2nc(Cc3ccccc3)no2)C1)NCC1CCCO1.O=C(O)C(=O)O (centres undefined),Percent Effect,"30.3 µM, […]",6.981%
O=C(NCCN1CCCCC1)c1nc(-c2ccc3cc[nH]c3c2)no1,Percent Effect,"30 µM, 30.03 µM",29.87%
Fc1cnc(N2CCCC3(COCCN(c4nccs4)C3)C2)nc1.O=C(O)C(F)(F)F.O=C(O)C(F)(F)F (centres undefined),Percent Effect,"30 µM, 30.03 µM",60.81%
COc1ccc(CN2CCc3nnc(COCCN(C)C)n3CC2)cc1.O=C(O)C(F)(F)F.O=C(O)C(F)(F)F,Percent Effect,"30.3 µM, […]",-2.661%
CNC(=O)CN1CCCC(Cc2ccccc2OC)C1 (centres undefined),Percent Effect,"30.3 µM, […]",99.76%
CCCNc1cc(-c2c[nH]nc2C2CCN(C(=O)C3CCC3)C2)ccn1 (centres undefined),Percent Effect,"30.3 µM, […]",99.71%
CCN(Cc1ccco1)C(=O)c1cc(OC)c2c(c1)OCCO2,Percent Effect,"30 µM, 30.03 µM",34.74%
CC(=O)N(C)C1CCN(C(=O)c2cccc3c2ccn3C)CC1,Percent Effect,"30.3 µM, […]",1.635%
CCOC(=O)[C@]12CCCN(Cc3ccco3)C[C@H]1CN(S(C)(=O)=O)C2.O=C(O)C(F)(F)F,Percent Effect,"30.3 µM, […]",4.884%
CN1CC(=O)N(c2ccccc2)CC12CCN(C(=O)c1ccnnc1)C2.O=C(O)C(F)(F)F (centres undefined),Percent Effect,"30.3 µM, […]",-13.49%
Cc1cnc2c(c1NCc1ccc3c(c1)OCO3)c(=O)n(C)c(=O)n2C,Percent Effect,"30 µM, 30.03 µM",-27.04%
CCN(Cc1ccncc1)c1cc(C2CCNCC2)nc(C)n1,Percent Effect,"30 µM, 30.03 µM",-25.3%
CNC(=O)NC(=O)CN1CCCC(Cc2ccccc2OC)C1 (centres undefined),Percent Effect,"30.3 µM, […]",26.83%
COCCN1CCC(CNC(=O)Nc2ccc(SC(F)(F)F)cc2)C1 (centres undefined),Percent Effect,"30.3 µM, […]",90.18%
Cc1ccccc1SC1CCN(C(=O)C2CNCC(=O)N2)CC1 (centres undefined),Percent Effect,"30.3 µM, […]",6.741%
Cc1nn(C)c(C)c1CCn1cncc1-c1ccc2c(c1)CC(C)N2C.Cl (centres undefined),Percent Effect,"30.3 µM, […]",26.67%
Cc1cc(N2CCc3cncnc3C2)n2nc(C(F)(F)F)nc2n1,Percent Effect,"30 µM, 30.03 µM",-22.1%
Cc1nn(C(C)C)c(C)c1S(=O)(=O)Nc1cccc(F)c1,Percent Effect,"30 µM, 30.03 µM",-2.912%
Brc1cccnc1OC1CCNCC1.Cl,Percent Effect,"30 µM, 30.03 µM",-18.95%
CNCc1ccc([C@@H]2CN(C(C)=O)C[C@H]2C(N)=O)cc1.Cl,Percent Effect,"30.3 µM, […]",-4.211%
Cc1nc(CNc2cccc(Cl)c2Cl)cs1,Percent Effect,"30.3 µM, […]",13.05%
CC(C)Oc1ncc(C(=O)N2CCC(N(C)C)CC2)cc1Cl,Percent Effect,"30.3 µM, […]",99.1%
Cc1ccc(Cl)c(CN2CCC(c3nccn3C(C)C)CC2)c1F,Percent Effect,"30 µM, 30.03 µM",104.1%
COc1ccc(CN2CCn3c(C(=O)N(C)C)cnc3C2)cc1.O=C(O)C(F)(F)F,Percent Effect,"30.3 µM, […]",-109.7%
CCCn1cc(-c2cc(-c3cnc(OC)nc3)c(C#N)c(N)n2)c(C)n1,Percent Effect,"30 µM, 30.03 µM",73.84%
COc1ccccc1CN1CCN(CCN2CCOC2=O)CC1,Percent Effect,"30 µM, 30.03 µM",-64.53%
CN(CCO)CC1COCCN1C(=O)C1(c2cccs2)CCCC1.O=CO (centres undefined),Percent Effect,"30.3 µM, […]",95.25%
COc1ccc(-c2cc(CN)nc3ccnn23)cc1.Cl,Percent Effect,"30.3 µM, […]",-10.95%
Cc1ccccc1OCC1CCCN(C(=O)CN(C)C2CCNCC2)C1 (centres undefined),Percent Effect,"30 µM, 30.03 µM",59.87%
CCC(CC)C(=O)N1CCc2nc(N3CCCC3)nc(C)c2CC1,Percent Effect,"30 µM, 30.03 µM",-41.54%
CCOC(=O)C1(CCOC)CCN(Cc2nccn2CC)CC1,Percent Effect,"30.3 µM, […]",-0.1521%
O=C(c1cc[nH]n1)N1CCCC(c2cc(C(F)(F)F)[nH]n2)C1 (centres undefined),Percent Effect,"30.3 µM, […]",17.05%
COc1ccc(C)cc1CN(Cc1nc(C)c(C)o1)C1CCN(C)C1 (centres undefined),Percent Effect,"30 µM, 30.03 µM",82.74%
O=C(O)C(F)(F)F.O=C(O)C(F)(F)F.O=C1COC2(CCN(Cc3cccs3)CC2)CN1c1cccnc1,Percent Effect,"30 µM, 30.03 µM",-14.7%
CCOc1cc([C@H]2N[C@@H](c3nc(C)cs3)Cc3ccsc32)ccc1OC,Percent Effect,"30.3 µM, […]",85.49%
c1ncc2c(n1)CN(c1ncnc3[nH]ccc13)CC2,Percent Effect,"30 µM, 30.03 µM",-32.45%
COc1cccc(Cn2c(C3CCNCC3)cc3cccnc32)c1.Cl,Percent Effect,"30.3 µM, […]",94.63%
CN(C)CCN1C2(CCN(Cc3nccs3)C2)c2ccccc2S1(=O)=O.O=C(O)C(F)(F)F.O=C(O)C(F)(F)F (centres undefined),Percent Effect,"30.3 µM, […]",-461.1%
CCCn1cc(-c2cc(-c3ccoc3)c(C#N)c(N)n2)c(C)n1,Percent Effect,"30 µM, 30.03 µM",-1.944%
Cc1cnc(N2CCO[C@@H]3CC(COCc4cccnc4)C[C@H]32)nc1.O=C(O)C(F)(F)F.O=C(O)C(F)(F)F (some centres undefined),Percent Effect,"30.3 µM, […]",-14.97%
Cc1cc(C)c2cc(CNCc3ccco3)c3nn(C)c(=O)n3c2c1,Percent Effect,"30.3 µM, […]",8.532%
CN1CCN(c2nc(-c3cnn(C)c3)cs2)CC1,Percent Effect,"30 µM, 30.03 µM",-14.69%
O=C(C[C@@H]1COC[C@H]2CN(C(=O)c3cccnc3)C[C@@H]12)N1CCCC1.O=C(O)C(F)(F)F,Percent Effect,"30 µM, 30.03 µM",-25.13%
CC(C)n1ccnc1C1CCCN(c2ccccn2)C1 (centres undefined),Percent Effect,"30 µM, 30.03 µM",54.17%
COc1cc(CN[C@@H]2COC[C@H]2Cc2cc(C)no2)cc(OC)c1.O=C(O)CC(O)(CC(=O)O)C(=O)O,Percent Effect,"30.3 µM, […]",16.22%
CC(=O)Nc1ccc(CCC2(NC(=O)C3CC3)CCCCC2)cn1,Percent Effect,"30.3 µM, […]",1.37%
COCc1cccc(C(=O)N2C[C@H]3CC[C@@H]2CN(Cc2cscn2)C3)n1,Percent Effect,"30 µM, 30.03 µM",-49.27%
Cl.Cn1ccnc1Sc1ccc(N)cn1,Percent Effect,"30 µM, 30.03 µM",-0.5458%
CC(C)n1nc(CN2CCCCC2)c2c1CN(C(=O)c1ccno1)C2.O=C(O)C(F)(F)F,Percent Effect,"30.3 µM, […]",-65.47%
COCCN1C[C@H](OCc2csc(C)n2)[C@H]2COC[C@H]21.O=C(O)C(F)(F)F.O=C(O)C(F)(F)F,Percent Effect,"30 µM, 30.03 µM",-14.33%
Fc1cccc(-c2nccnc2C2CCCNC2)c1 (centres undefined),Percent Effect,"30.3 µM, […]",-21.91%
CN(C)[C@@H]1CCN(C(=O)NC2CCCC2)[C@H]1Cc1cnn(C)c1.O=C(O)C(F)(F)F,Percent Effect,"30 µM, 30.03 µM",-1.718%
